The source of these data is PubChem BioAssay (NCI).

Test systems include SR leukemia; RPMI-8226 leukemia; OVCAR-8 ovarian; OVCAR-5 ovarian; OVCAR-4 ovarian; SK-OV-3 ovarian; IGROV1 ovarian; OVCAR-3 ovarian; HS 578T breast; NCI/ADR-RES ovarian; T-47D breast; MDA-MB-435 melanoma; SW-620 colon; MCF7 breast; HCT-116 colon; HCC-2998 colon; KM12 colon; BT-549 breast.
Holding throughout (assay): NCI-60 one-dose screen, 48 h (100 = growth as untreated, 0 = no growth, -100 = all killed)
Common to all, as to conditions: 10 µM

Compounds without any hit were thinned out: in the full panel of roughly 83,000, 20% have a hit.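 Activity criterion: percent growth below 10, measured after cells in 96-well plates were exposed to a single compound concentration for 48 hours.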 A number with no mark means an inactive call. Calls of active or inactive are those of the source.

As for `CCOC(=O)[C@@H]1[C@H](c2ccccc2)[C@H]([N+](=O)[O-])[C@H](c2cn(-c3ccccc3)nc2C)N1Cc1ccccc1`, the growth with SR leukemia was 46.9%; with RPMI-8226 leukemia, 50%; with OVCAR-8 ovarian, 71.4%; in the test with OVCAR-5 ovarian, 106%; in the test with OVCAR-4 ovarian, 77.5%; in the test with SK-OV-3 ovarian, 84.3%. The growth was 99.9% in the test on IGROV1 ovarian; 82.8% in the test with OVCAR-3 ovarian; 90.5% in the test with HS 578T breast; 71.6% in the test with NCI/ADR-RES ovarian; 44% in the test with T-47D breast; 92.3% in the test on MDA-MB-435 melanoma. In addition, the growth with SW-620 colon is 73.1%; in the test with MCF7 breast it was 67.6%; in the test with HCT-116 colon, 37.5%; in the test on HCC-2998 colon it was 94%; with KM12 colon it was 88%.
`CCN1CCOC1C(C)C` (stereo unspecified): the growth with SR leukemia is 81.7%; with RPMI-8226 leukemia, 106%; with OVCAR-8 ovarian, 108%; with OVCAR-5 ovarian, 99.2%; in the test on OVCAR-4 ovarian, 113%; in the test on SK-OV-3 ovarian, 100%. Besides, the growth in the test with IGROV1 ovarian is 108%; in the test with OVCAR-3 ovarian, 111%; with HS 578T breast it was 109%; in the test on NCI/ADR-RES ovarian, 102%; with T-47D breast it was 101%; with BT-549 breast, 108%. Besides, the growth is 105% in the test with MDA-MB-435 melanoma; 101% with MCF7 breast; 102% with HCT-116 colon; 101% with HCC-2998 colon; 109% with KM12 colon.
For `O=C1/C(=C/c2cccs2)CCC/C1=C\c1cccs1`, the growth in the test with SR leukemia was 78.1%; in the test with RPMI-8226 leukemia, 57.5%; in the test on OVCAR-8 ovarian, 93.2%; in the test with OVCAR-5 ovarian, 79.5%; with OVCAR-4 ovarian it was 77.9%; in the test with SK-OV-3 ovarian, 101%. For the same compound, the growth in the test with IGROV1 ovarian is 98.8%; in the test on OVCAR-3 ovarian, 107%; with HS 578T breast, 95.7%; in the test with NCI/ADR-RES ovarian, 88.7%; with T-47D breast it was 17.8%; in the test on BT-549 breast, 110%. The growth was 81.3% in the test on MDA-MB-435 melanoma; 21.4% in the test with MCF7 breast; 80.2% in the test with HCT-116 colon; 89.1% with HCC-2998 colon; 65.6% in the test on KM12 colon.
For `Cc1nc2cc(-n3c(-c4ccc(F)cc4)nc4ccccc4c3=O)ccc2n1Cc1ccccc1`, the growth was -7.66% (active) in the test on SR leukemia; 37.5% with RPMI-8226 leukemia; 13% in the test on OVCAR-8 ovarian; 65.2% in the test on OVCAR-5 ovarian; -18.3% (active) in the test on OVCAR-4 ovarian; 58.8% with SK-OV-3 ovarian. Moreover, the growth was -18.7% (active) with OVCAR-3 ovarian; 5.86% (active) in the test on HS 578T breast; 6.09% (active) with NCI/ADR-RES ovarian; -29% (active) with T-47D breast; 2.3% (active) in the test with BT-549 breast; -32.6% (active) in the test on MDA-MB-435 melanoma. In addition, the growth in the test with SW-620 colon was 11.6%; in the test on MCF7 breast, -24.9% (active); with HCT-116 colon it was -18.8% (active); in the test with HCC-2998 colon, 61.7%; in the test on KM12 colon, 18.7%.
As for `COc1ccc2nc(NC(=O)Nc3c(F)cccc3F)sc2c1`, the growth is 92% in the test with SR leukemia; 87.6% in the test on RPMI-8226 leukemia; 98.9% in the test on OVCAR-8 ovarian; 108% with OVCAR-5 ovarian; 99.6% in the test with OVCAR-4 ovarian; 114% in the test with SK-OV-3 ovarian. Also, the growth in the test with IGROV1 ovarian was 114%; with OVCAR-3 ovarian, 118%; with HS 578T breast, 117%; in the test with NCI/ADR-RES ovarian, 105%; with T-47D breast it was 106%; with MDA-MB-435 melanoma, 99%. In addition, the growth is 105% in the test on SW-620 colon; 95.6% in the test on MCF7 breast; 102% in the test on HCT-116 colon; 102% in the test on HCC-2998 colon; 112% with KM12 colon.
Consider `C=CCc1cc(Nc2c3ccc(Cl)cc3nc3ccc(OC)cc23)cc(CN(CC)CC)c1O`, for which the growth is -20.4% (active) with SR leukemia; -25.7% (active) with RPMI-8226 leukemia; 8.73% (active) with OVCAR-8 ovarian; 47.5% with OVCAR-5 ovarian; 9.26% (active) with OVCAR-4 ovarian; 1.21% (active) in the test on SK-OV-3 ovarian. The growth in the test with IGROV1 ovarian is 25.5%; in the test on OVCAR-3 ovarian, 6.47% (active); with NCI/ADR-RES ovarian, 43.9%; with T-47D breast, 0.233% (active); with BT-549 breast, 10.9%; in the test with MDA-MB-435 melanoma it was 15.5%. Also, the growth in the test with SW-620 colon is 15.9%; in the test on MCF7 breast, 3.42% (active); with HCT-116 colon, 5.97% (active); in the test with HCC-2998 colon, 24.2%; in the test on KM12 colon, 11.7%.
For the compound `O=C(NCCCl)c1cc(Cl)cc(Cl)c1`, the growth in the test with SR leukemia was 103%; in the test on RPMI-8226 leukemia, 102%; with OVCAR-8 ovarian it was 102%; in the test with OVCAR-5 ovarian, 107%; in the test with OVCAR-4 ovarian, 95.1%; in the test on SK-OV-3 ovarian, 103%. In addition, the growth in the test with IGROV1 ovarian was 106%; with OVCAR-3 ovarian, 114%; with HS 578T breast, 103%; in the test on NCI/ADR-RES ovarian, 105%; in the test with T-47D breast, 93.6%; with BT-549 breast it was 105%. Moreover, the growth with MDA-MB-435 melanoma is 99.9%; with SW-620 colon, 112%; in the test with HCT-116 colon it was 110%; in the test on HCC-2998 colon, 102%; in the test with KM12 colon, 107%.
In the case of `COc1ccc(C2=Cc3ccc(OC(C)=O)cc3OC2)cc1`, the growth was 64.5% with SR leukemia; 83.4% in the test with RPMI-8226 leukemia; 95.8% with OVCAR-8 ovarian; 101% with OVCAR-5 ovarian; 88.1% with OVCAR-4 ovarian; 119% in the test on SK-OV-3 ovarian. The growth in the test on IGROV1 ovarian was 102%; in the test on OVCAR-3 ovarian, 93.1%; in the test with HS 578T breast it was 103%; in the test with NCI/ADR-RES ovarian, 85.2%; with T-47D breast it was 87.3%; in the test on BT-549 breast, 97.5%. The growth in the test with MDA-MB-435 melanoma was 91.9%; with SW-620 colon it was 101%; in the test with HCT-116 colon it was 104%; with HCC-2998 colon, 95%; with KM12 colon, 88.9%.
